The list is not random: actives were taken first. Their share in the collection is about 0.57%.
TcdB inh – TcdB glycohydrolase inhibitors, primary screen, biochemical, single point, plate reader. inhibition, % at 9.99 µM. 0.24% of 350,000 active. Toxin B (Clostridioides difficile), P18177. AID 652162, 2013. TcdB glycohydrolase enzymatic assay; in the data active = inhibition above about 10%
Target sequence (P18177 whole entry, looked up): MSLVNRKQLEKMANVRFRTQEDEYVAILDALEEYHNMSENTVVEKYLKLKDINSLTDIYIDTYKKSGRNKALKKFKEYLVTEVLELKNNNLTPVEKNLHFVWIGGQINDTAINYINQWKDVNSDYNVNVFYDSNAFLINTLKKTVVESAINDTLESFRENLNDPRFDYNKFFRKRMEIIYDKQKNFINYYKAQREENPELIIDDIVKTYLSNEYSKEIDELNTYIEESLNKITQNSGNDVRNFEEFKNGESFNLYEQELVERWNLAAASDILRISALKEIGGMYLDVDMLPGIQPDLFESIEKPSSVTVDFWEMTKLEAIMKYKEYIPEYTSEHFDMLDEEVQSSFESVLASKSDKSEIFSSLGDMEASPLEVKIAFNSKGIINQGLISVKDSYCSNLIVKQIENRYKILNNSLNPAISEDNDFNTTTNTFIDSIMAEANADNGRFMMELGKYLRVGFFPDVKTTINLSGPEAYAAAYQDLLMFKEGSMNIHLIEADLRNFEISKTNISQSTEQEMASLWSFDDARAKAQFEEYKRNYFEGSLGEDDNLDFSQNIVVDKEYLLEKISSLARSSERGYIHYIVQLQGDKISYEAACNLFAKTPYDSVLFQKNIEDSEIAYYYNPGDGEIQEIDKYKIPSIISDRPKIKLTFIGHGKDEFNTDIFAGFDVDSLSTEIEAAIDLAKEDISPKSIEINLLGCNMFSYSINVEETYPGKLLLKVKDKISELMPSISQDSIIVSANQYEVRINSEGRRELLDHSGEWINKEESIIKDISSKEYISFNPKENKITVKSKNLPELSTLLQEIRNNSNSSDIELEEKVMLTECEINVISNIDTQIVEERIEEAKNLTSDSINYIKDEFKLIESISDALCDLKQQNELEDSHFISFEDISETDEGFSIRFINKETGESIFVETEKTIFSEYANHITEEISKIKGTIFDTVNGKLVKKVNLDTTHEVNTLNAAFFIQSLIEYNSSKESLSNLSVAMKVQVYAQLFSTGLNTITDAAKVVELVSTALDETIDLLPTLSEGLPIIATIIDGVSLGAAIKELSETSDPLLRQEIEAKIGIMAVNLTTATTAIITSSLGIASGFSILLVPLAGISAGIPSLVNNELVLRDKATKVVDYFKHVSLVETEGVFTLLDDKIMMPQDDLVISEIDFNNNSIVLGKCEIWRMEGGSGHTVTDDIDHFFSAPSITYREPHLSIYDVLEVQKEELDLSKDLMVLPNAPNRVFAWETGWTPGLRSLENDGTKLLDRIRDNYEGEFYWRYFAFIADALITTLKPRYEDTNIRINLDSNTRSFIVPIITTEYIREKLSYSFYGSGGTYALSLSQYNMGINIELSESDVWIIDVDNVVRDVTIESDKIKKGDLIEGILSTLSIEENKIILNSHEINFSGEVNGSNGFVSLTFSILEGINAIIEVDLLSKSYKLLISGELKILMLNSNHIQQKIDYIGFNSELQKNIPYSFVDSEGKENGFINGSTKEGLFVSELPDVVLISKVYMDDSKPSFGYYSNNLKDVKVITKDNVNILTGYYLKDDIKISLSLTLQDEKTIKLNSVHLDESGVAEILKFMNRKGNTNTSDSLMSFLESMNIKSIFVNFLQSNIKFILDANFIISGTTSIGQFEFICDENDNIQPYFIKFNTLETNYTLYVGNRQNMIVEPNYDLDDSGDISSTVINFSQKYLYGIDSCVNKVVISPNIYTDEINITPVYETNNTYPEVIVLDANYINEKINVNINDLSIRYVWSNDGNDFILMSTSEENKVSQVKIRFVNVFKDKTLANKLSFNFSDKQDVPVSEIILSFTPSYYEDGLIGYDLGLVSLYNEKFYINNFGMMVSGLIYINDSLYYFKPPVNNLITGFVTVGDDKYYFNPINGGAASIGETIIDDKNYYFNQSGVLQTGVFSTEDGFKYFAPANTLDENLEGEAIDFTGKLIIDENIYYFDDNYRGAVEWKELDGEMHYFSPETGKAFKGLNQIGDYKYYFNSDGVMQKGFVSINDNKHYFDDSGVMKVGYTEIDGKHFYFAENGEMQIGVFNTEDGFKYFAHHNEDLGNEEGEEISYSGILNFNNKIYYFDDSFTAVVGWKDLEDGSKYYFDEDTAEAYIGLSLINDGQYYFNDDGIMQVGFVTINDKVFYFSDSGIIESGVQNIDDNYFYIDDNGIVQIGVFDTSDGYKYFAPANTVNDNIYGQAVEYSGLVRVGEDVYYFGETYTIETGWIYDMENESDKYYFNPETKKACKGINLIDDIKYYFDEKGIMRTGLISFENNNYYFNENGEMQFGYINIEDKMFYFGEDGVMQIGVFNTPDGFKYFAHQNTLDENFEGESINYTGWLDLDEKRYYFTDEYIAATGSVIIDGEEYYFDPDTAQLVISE
BioA inh – M. tuberculosis BioA enzyme inhibitors, primary screen, biochemical, plate reader, single point, HTS; 7,8-diaminopelargonic acid synthase BioA (Mycobacterium tuberculosis); purified M. tuberculosis BioA enzyme; inhibition, % at 9.99 µM; 0.096% of 360,000 active; in the data active = inhibition above about 40%
PrP 5UTR inh – inhibition of PrP 5' UTR reporter expression; inhibition, % (no concentration beside the values); 0.35% of 340,000 active; cell-based PrP 5' UTR mRNA reporter, plate reader; AID 488862, 2010; in the data active = inhibition above about 52%
Y pestis TopoI – Yersinia pestis topoisomerase I inhibitors, primary screen, biochemical, cleavage product accumulation, plate reader, single point | DNA topoisomerase I (Yersinia pestis CO92) | Y. pestis Topo-I cleavage product accumulation | activity, % at 10 µM | 0.064% of 360,000 active; in the data active = activity above about 50%, passing the limit was not always enough
Large screens that a line does not name were inactive; ! = not confirmed by another sample.

COCC(=O)N(C)C[C@@H]1Oc2cc(-c3ccncc3)ccc2S(=O)(=O)N([C@H](C)CO)C[C@@H]1C	none (no result: PrP 5UTR inh, Y pestis TopoI)
CNC(=O)C[C@H]1CC[C@@H]2[C@@H](COc3ccc(NS(=O)(=O)c4ccccc4C)cc3C(=O)N2C)O1	none (no result: PrP 5UTR inh, Y pestis TopoI)
CC(C)[C@@H](CO)NC(=O)[C@H]1[C@@H](c2ccccc2)N(c2ccccc2)O[C@@H]1C	none (no result: BioA inh, PrP 5UTR inh, Y pestis TopoI)
C[C@@H](O)C#Cc1cnc2c(c1)C(=O)N([C@@H](C)CO)C[C@H](C)[C@@H](CN(C)C(=O)Nc1ccc(C(F)(F)F)cc1)O2	none (no result: TcdB inh, PrP 5UTR inh, Y pestis TopoI)
COc1ccc(N=Nc2cc(OC)c(N)cc2OC)cc1	TcdB inh 10
COc1ccc2nccc(/C=C/c3ccnc4ccc(OC)cc34)c2c1	TcdB inh 13 (no result: PrP 5UTR inh)
COC(=O)c1[nH]c2c(c1C)C(=O)CC(c1ccccc1)C2 (stereo unspecified)	none (no result: TcdB inh)
COc1ccc2c3c(n(C)c2c1)[C@@H](CO)N(C(=O)c1ccc(F)cc1)CC31CCN(C(C)=O)CC1	none (no result: BioA inh, PrP 5UTR inh, Y pestis TopoI)
COc1cc(/C=C/C(=O)OCC(=O)NC(=O)NC(C)(C)C)ccc1O	TcdB inh 16
O=[N+]([O-])c1cc(Br)ccc1NS(=O)(=O)c1ccccc1	TcdB inh 19
COc1ccc(C(=O)Nc2ccc3c(c2)C(=O)N(C)[C@@H]2CC[C@H](CC(=O)NCC4CC4)O[C@H]2CO3)cc1	TcdB inh 16 (no result: PrP 5UTR inh, Y pestis TopoI)
Cc1ccc(C)c(CN2C(=O)COc3ccc(C(=O)c4ccccc4C(=O)O)cc32)c1	TcdB inh 14 (no result: BioA inh)
COc1ccc(Cc2nnc3n2N=C(c2cc4ccccc4o2)CS3)cc1OC	Y pestis TopoI 54 (no result: TcdB inh)
C=CC(=O)Nc1cccc(Nc2nc(N[C@H]3CC[C@H](N(C)C)CC3)nc3c2ncn3C(C)C)c1	PrP 5UTR inh 71 (no result: TcdB inh)
CC(C)(C)OCC(O)CN1CCN(C(=O)c2ccccc2)CC1 (stereo unspecified)	TcdB inh 12
O=C(Nc1cccnc1)c1ccccc1Oc1ccccc1	none (no result: TcdB inh)
COc1ccc(CN2CCN(C(=O)C3CC(=O)N(C4CCCCCC4)C3)CC2)c(OC)c1OC (stereo unspecified)	Y pestis TopoI 74 (no result: TcdB inh)
CCCNC(=O)N1CC2(CN(C(=O)C3CCOCC3)C2)c2c([nH]c3cc(OC)ccc23)[C@@H]1CO	none (no result: BioA inh, PrP 5UTR inh, Y pestis TopoI)
CC(=O)N1CC[C@@H]2[C@@H](CO)Nc3ccc(-c4ccccc4)cc3[C@@H]21	TcdB inh 11 (no result: PrP 5UTR inh, Y pestis TopoI)
COc1ccc(NC(=O)C2CC(=O)N(c3ccccc3F)C2)cc1S(=O)(=O)N1CCCCC1 (stereo unspecified)	TcdB inh 13 (no result: PrP 5UTR inh)
CS(=O)(=O)N1CCc2cc(C(=O)Nc3ccc(O)cc3)ccc21	TcdB inh 25
CCCCN1CC(COCc2ccccc2)Oc2cccc(F)c2S1(=O)=O (stereo unspecified)	Y pestis TopoI 59
O=C(NNC(=O)c1ccc(Cl)c(Cl)c1)c1cccnc1	none
O=C(COc1c(Cl)cccc1Cl)Nc1ccccc1N1CCCC1	Y pestis TopoI 54
Cc1noc(C)c1NC(=O)Nc1ccc2c(c1)C(=O)N([C@H](C)CO)C[C@H](C)[C@H](CN(C)C(=O)c1ccccc1)OCCCC[C@H](C)O2	none (no result: PrP 5UTR inh, Y pestis TopoI)
CNC(=O)C[C@H]1CC[C@@H]2[C@@H](COc3ccc(NC(=O)c4cccc(OC)c4)cc3C(=O)N2C)O1	TcdB inh 12 (no result: PrP 5UTR inh, Y pestis TopoI)
O=c1n(Cc2ccc(Cl)cc2)c2sc3c(c2c2ncnn12)CCCC3	Y pestis TopoI 57 (no result: TcdB inh)
Cc1cc(C(=O)COC(=O)Cc2n[nH]c(=O)c3ccccc23)c(C)n1-c1cccc(C(F)(F)F)c1	Y pestis TopoI 67 (no result: TcdB inh)
C=C[C@H](COC(C)=O)N(Cc1ccc(OC(C)=O)c(OC)c1)S(=O)(=O)c1ccc(Br)cc1	none (no result: PrP 5UTR inh, Y pestis TopoI)
CCCNC(=O)N1CCC2(CC1)CN(Cc1cccc(F)c1)[C@H](CO)c1[nH]c3cc(OC)ccc3c12	none (no result: BioA inh, PrP 5UTR inh, Y pestis TopoI)
C[C@H](CO)N1C[C@H](C)[C@@H](CN(C)Cc2ccccc2)Oc2ccc(NC(=O)C3CC3)cc2C1=O	none (no result: PrP 5UTR inh, Y pestis TopoI)
CC1=C/C(=C(/c2cc(C)c(O)c(Br)c2)c2ccccc2S(=O)(=O)O)C=C(Br)C1=O	Y pestis TopoI 60 (no result: BioA inh)
CC(C)=CCNc1ncnc2c1c(C#N)cn2C1OC(CO)C(O)C1O (stereo unspecified)	none (no result: BioA inh)
CCN1CCN(c2ccc([N+](=O)[O-])cc2C=C2C(=O)NC(=O)NC2=O)CC1	none
Cc1cccc(OCCC(=O)NCC(=O)Nc2cccc(C)c2C)c1	TcdB inh 19
CNC(=O)C[C@H]1CC[C@@H]2[C@@H](COc3ccc(NC(=O)c4ccc(OC)cc4)cc3C(=O)N2C)O1	TcdB inh 12 (no result: PrP 5UTR inh, Y pestis TopoI)
CCCn1c(C)cc(C(=O)CN2C(=O)c3ccccc3S2(=O)=O)c1C	none (no result: PrP 5UTR inh)
Cc1cc(Cl)ccc1OCC(=O)NC(=S)Nc1ccccc1N1CCOCC1	none (no result: BioA inh)
C=CCOC(=O)[C@H]1[C@@H]2C(=O)O[C@@H](c3ccccc3)[C@@H](c3ccccc3)N2[C@@H](c2ccc(OCCOC(=O)[C@H]3C[C@H]4C(=O)N5CCC[C@H]5C(=O)N4[C@H]3c3cccc(OCCO)c3)cc2)[C@]12C(=O)Nc1ccccc12	none (no result: PrP 5UTR inh, Y pestis TopoI)
O=C(NC(=S)Nc1ccc(O)cc1)c1ccccc1Cl	TcdB inh 17
COc1cc(SC)ccc1C(=O)Nc1ccc(C)cc1	none (no result: BioA inh)
O=Cc1ccccc1OS(=O)(=O)c1ccccc1	none (no result: TcdB inh, BioA inh)
COC(=O)N/N=C/c1cccs1	none (no result: BioA inh)
CNC(=O)C[C@H]1CC[C@@H]2[C@H](COc3ccc(NC(=O)Nc4ccc(C)cc4)cc3C(=O)N2C)O1	TcdB inh 11 (no result: PrP 5UTR inh, Y pestis TopoI)
COc1ccc(NC(=O)Nc2cnccn2)c(OC)c1	none
C[C@@H]1CN([C@H](C)CO)C(=O)c2cc(NC(=O)Nc3ccc(F)cc3)ccc2O[C@H]1CN(C)S(=O)(=O)c1cccs1	none (no result: PrP 5UTR inh, Y pestis TopoI)
O=C(O)c1cc(-c2ccccc2Cl)n(-c2cccc(Cl)c2)n1	TcdB inh 13
O=C(CC(c1ccccc1)c1ccccc1)Nc1ccc(O)cc1	TcdB inh 13
C[C@H]1CN([C@@H](C)CO)C(=O)c2cc(C#CCN(C)C)cnc2O[C@H]1CN(C)C(=O)Cc1cccnc1	none (no result: PrP 5UTR inh, Y pestis TopoI)
COc1cccc(NC(=O)N[C@@H]2CC[C@@H](CC(=O)Nc3ccccc3)O[C@@H]2CO)c1	none (no result: PrP 5UTR inh, Y pestis TopoI)
CCc1ccc2oc(-c3cc(N)ccc3Cl)nc2c1	TcdB inh 14
CCCN1C[C@H](C)[C@@H](OC)CN(C)C(=O)c2ccc(NC(=O)Nc3ccccc3F)cc2OC[C@H]1C	none (no result: PrP 5UTR inh, Y pestis TopoI)
O=C(C[C@H]1C[C@H]2c3cc(NC(=O)c4ccc5c(c4)OCO5)ccc3O[C@H]2[C@H](CO)O1)NCc1cccc(F)c1	TcdB inh 14 (no result: PrP 5UTR inh, Y pestis TopoI)
CNC(=O)C[C@H]1CC[C@@H]2[C@H](COc3ccc(NC(=O)c4ccc(OC)cc4)cc3C(=O)N2C)O1	TcdB inh 17 (no result: PrP 5UTR inh, Y pestis TopoI)
Cc1ccccc1OCC(=O)Nc1ccccc1N1CCCCC1	Y pestis TopoI 55 (no result: TcdB inh)
O=C(NCC1CC1)[C@@H]1[C@@H](CO)[C@@H]2Cn3c(ccc(C4=CCCCC4)c3=O)[C@@H]2N1Cc1ccccc1F	none (no result: PrP 5UTR inh, Y pestis TopoI)
Oc1ccc(NC(=S)Nc2ccccc2)cc1	TcdB inh 11!
CNC(=O)C[C@@H]1CC[C@@H]2[C@H](COc3ccc(NS(=O)(=O)c4ccccc4C)cc3C(=O)N2C)O1	TcdB inh 15 (no result: PrP 5UTR inh, Y pestis TopoI)
Cc1ccc(Nc2nc(N)nc(-c3oc4ccccc4c3C)n2)cc1	PrP 5UTR inh 70 (no result: TcdB inh, BioA inh)
CNc1ccc(/C=C(\CCC(=O)O)c2nc3ccccc3s2)cc1[N+](=O)[O-]	none (no result: TcdB inh, BioA inh)
COc1cc(OC)c(OC)cc1/C=C/c1ccnc2ccccc12	TcdB inh 19 (no result: BioA inh)
COCC(=O)N(C)C[C@H]1Oc2cc(C#Cc3cccnc3)ccc2S(=O)(=O)N([C@H](C)CO)C[C@@H]1C	none (no result: PrP 5UTR inh, Y pestis TopoI)
CN1C(=O)c2cc(NC(=O)c3cccc(F)c3)ccc2OC[C@H]2O[C@H](CC(=O)NCC3CCCCC3)CC[C@@H]21	TcdB inh 11 (no result: PrP 5UTR inh, Y pestis TopoI)
Clc1ccc(COC(Cn2ccnc2)c2ccc(Cl)cc2Cl)cc1 (stereo unspecified)	Y pestis TopoI 62
COc1ccc(Cl)cc1NC(=S)NC1CCCC1	TcdB inh 15
